Consider 19 molecules from PubChem BioAssay.

Values without a mark were called inactive. For some assays here: Results with a measured potency or affinity are listed apart. Active and inactive are the calls of the source. Unless noted, no rule for the calls is given here.

A short description of assay [1]: antimalarial activity against Dd2 strain (AID 2302;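 active = growth inhibition above 50% at the single 2 µM test dose, taken to imply half-maximal potency below 2 µM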;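 also: 0% = DMSO untreated growth and 100% = chloroquine plus artemisinin killed control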). To be noted: P. falciparum Dd2 in RBCs, LDH growth readout, 72 h; at 2 µM; hits give high values.
The nature of assay [2]: HepG2 cytotoxicity, primary screen, cytotoxicity control for P. falciparum antimalarial project, cell-based, ATP luminescence (AID 2303;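 active = inhibition above 50%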;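 also: 0% = DMSO wells and 100% = digitonin-killed cells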). Conditions: HepG2 viability, 24-48 h, at 10 µM, hits give high values.
Assay [3] has as its target L-lactate dehydrogenase (Plasmodium falciparum (isolate CDC / Honduras)) (UniProt Q27743). Briefly: PfLDH activity inhibition – cell lysate, 3D7 strain, counter-screen for P. falciparum growth inhibition project (AID 2304).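 Also: 0% = vehicle and 100% = reference inhibitor.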 Conditions: P. falciparum 3D7 crude extract, LDH APAD/NBT absorbance; at 2 µM; hits give high values. A general note: Counterscreens check selectivity or assay interference.

Assay [4] is described as follows: inhibition of 3D7 malaria parasite growth – strain 3D7 (AID 2306).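 Also: 0% = DMSO wells and 100% = chloroquine plus artemisinin control wells.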 Conditions: P. falciparum 3D7 erythrocytic growth, LDH absorbance, 72 h; at 2 µM; hits give high values.
The target in assay [5] is Calcium-dependent protein kinase 1 (Plasmodium falciparum (isolate 3D7)) (UniProt P62344). Briefly: PfCDPK1 kinase inhibitors, biochemical, TCAMS library (AID 1159585; cut-off not given, nearly all actives have IC50 up to about 0.98 µM;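 also: inhibitors leave more ATP so luminescence rises with inhibition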). Conditions: recombinant PfCDPK1, Kinase-Glo ATP depletion luminescence. For orientation: In Kinase-Glo more light means more ATP remaining.
The target of assay [6] is Plasmodium falciparum protein kinase 6 (PK6, PF3D7_1337100) (UniProt Q8IDW1). Briefly: PfPK6 kinase inhibitors, biochemical, TCAMS library (AID 1159586). Conditions: recombinant PfPK6, Kinase-Glo ATP depletion luminescence.
Assay [7] concerns the target Protein kinase 7 (PK7), Plasmodium falciparum 3D7 (PF3D7_0213400) (UniProt Q7YTF7). Briefly: inhibition of Plasmodium PK7 catalytic activity – biochemical, TCAMS antimalarial set, Kinase-Glo luminescence (AID 1159587). To be noted: recombinant PfPK7, Kinase-Glo ATP depletion luminescence.
Assay [8] concerns the target Calcium-dependent protein kinase 4 (Plasmodium falciparum (isolate 3D7)) (UniProt Q8IBS5). Nature of the assay: PfCDPK4 kinase inhibitors, biochemical, TCAMS library (AID 1159588; cut-off not given, nearly all actives have IC50 up to about 0.91 µM). To be noted: recombinant PfCDPK4, Kinase-Glo ATP depletion luminescence.

Chain of Calcium-dependent protein kinase 1 (Plasmodium falciparum (isolate 3D7)) (P62344 whole entry, looked up): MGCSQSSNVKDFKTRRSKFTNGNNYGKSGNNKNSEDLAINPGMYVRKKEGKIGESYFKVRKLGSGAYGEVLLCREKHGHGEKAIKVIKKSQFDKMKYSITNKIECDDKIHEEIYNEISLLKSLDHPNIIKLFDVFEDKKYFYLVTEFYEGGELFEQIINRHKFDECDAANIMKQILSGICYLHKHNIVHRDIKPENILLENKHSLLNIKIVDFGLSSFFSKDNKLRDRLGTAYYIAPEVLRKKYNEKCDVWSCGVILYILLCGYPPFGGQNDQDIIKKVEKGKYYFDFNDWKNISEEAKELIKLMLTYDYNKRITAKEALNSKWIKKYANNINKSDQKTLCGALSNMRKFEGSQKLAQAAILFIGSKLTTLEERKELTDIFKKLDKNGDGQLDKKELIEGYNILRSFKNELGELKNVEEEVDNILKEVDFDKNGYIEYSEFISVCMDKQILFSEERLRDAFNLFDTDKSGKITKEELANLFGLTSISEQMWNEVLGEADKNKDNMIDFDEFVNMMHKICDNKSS
Chain of Protein kinase 7 (PK7), Plasmodium falciparum 3D7 (PF3D7_0213400) (Q7YTF7 1-343): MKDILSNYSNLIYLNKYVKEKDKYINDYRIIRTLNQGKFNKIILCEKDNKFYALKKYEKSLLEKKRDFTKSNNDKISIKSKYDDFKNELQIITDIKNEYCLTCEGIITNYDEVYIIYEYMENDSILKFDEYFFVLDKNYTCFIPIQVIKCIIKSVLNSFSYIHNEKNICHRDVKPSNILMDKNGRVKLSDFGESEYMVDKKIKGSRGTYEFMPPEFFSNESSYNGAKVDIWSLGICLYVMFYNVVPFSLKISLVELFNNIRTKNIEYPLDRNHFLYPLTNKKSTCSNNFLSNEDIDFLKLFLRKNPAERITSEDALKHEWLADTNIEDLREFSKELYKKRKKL
Chain of Calcium-dependent protein kinase 4 (Plasmodium falciparum (isolate 3D7)) (Q8IBS5 whole entry, looked up): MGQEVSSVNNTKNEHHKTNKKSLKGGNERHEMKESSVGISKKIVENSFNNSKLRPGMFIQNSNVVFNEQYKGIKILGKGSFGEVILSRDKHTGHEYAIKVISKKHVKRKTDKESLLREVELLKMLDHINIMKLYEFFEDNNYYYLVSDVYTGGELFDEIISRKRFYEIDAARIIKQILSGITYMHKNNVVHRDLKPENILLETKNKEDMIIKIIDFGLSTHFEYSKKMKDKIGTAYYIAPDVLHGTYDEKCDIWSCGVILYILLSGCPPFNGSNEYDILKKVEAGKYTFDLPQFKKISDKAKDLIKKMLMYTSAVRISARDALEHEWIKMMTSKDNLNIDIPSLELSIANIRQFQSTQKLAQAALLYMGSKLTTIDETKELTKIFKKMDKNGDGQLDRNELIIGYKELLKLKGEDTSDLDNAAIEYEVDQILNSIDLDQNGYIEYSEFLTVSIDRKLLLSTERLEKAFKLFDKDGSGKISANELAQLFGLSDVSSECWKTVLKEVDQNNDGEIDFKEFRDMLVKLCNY
Chain of Plasmodium falciparum protein kinase 6 (PK6, PF3D7_1337100) (Q8IDW1 1-305): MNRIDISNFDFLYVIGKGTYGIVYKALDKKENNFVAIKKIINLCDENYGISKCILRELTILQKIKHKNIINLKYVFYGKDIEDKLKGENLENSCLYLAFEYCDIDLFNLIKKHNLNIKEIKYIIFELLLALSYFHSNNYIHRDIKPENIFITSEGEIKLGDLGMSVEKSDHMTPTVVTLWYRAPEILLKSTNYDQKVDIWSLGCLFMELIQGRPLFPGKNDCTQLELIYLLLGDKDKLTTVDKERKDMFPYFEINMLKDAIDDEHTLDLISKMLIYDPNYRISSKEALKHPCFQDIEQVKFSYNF
Chain of L-lactate dehydrogenase (Plasmodium falciparum (isolate CDC / Honduras)) (Q27743 whole entry, looked up): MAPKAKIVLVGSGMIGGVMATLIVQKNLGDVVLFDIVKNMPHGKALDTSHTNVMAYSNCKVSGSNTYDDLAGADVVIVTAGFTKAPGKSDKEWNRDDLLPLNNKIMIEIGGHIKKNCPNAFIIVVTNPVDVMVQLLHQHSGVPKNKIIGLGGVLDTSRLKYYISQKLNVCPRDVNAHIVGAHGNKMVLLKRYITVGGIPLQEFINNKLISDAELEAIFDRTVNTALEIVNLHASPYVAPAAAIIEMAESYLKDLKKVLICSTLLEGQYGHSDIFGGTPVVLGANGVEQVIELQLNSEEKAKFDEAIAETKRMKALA

In general, inhibition refers to the drop in the measured response relative to a control, in per cent. Take `Cc1cccc2[nH]c(-c3ccc(-c4cccc(C(=O)NCCc5cn(C)cn5)c4)s3)nc12`: the growth inhibition was 17% in assay [1] and 92% (active) in assay [4]. The results for the inhibition in assay [2] and in assay [3] were 27% and -7%, respectively. Besides, the result in assay [5], in assay [6], in assay [7] and in assay [8] was inactive.
Turning to `CCn1c(-c2nonc2N)nc2cnc(Oc3cccc(NC(=O)c4ccc(OCCCN5CCCCC5)cc4)c3)cc21`, the growth inhibition is 12% in assay [1] and 90% (active) in assay [4]. Moreover, the inhibition in assay [2] was 38%; in assay [3] it was -4%. Also, the outcome in assay [5], in assay [6], in assay [7] and in assay [8] was inactive.
Consider `O=C1Nc2cccc3c2C1(CCCCN1CCC(c2c(-c4ccccc4)[nH]c4ccccc24)CC1)CCC3` (configuration not stated), for which the growth inhibition is 33% in assay [1] and 84% (active) in assay [4]. The inhibition in assay [2] is 18%; in assay [3], -1%. Further, the result in assay [5], in assay [6], in assay [7] and in assay [8] was inactive.
As for `Oc1ccc2[nH]c(-c3cccc(F)c3)nc2c1CNCc1ccccc1`, the growth inhibition in assay [1] is 55% (active); in assay [4], 92% (active). Further, the inhibition in assay [2] was 29%; in assay [3] it was -2%. The result in assay [5], in assay [6], in assay [7] and in assay [8] was inactive.
As to `COc1ccc2nccc([C@@H](O)CN3CCC(NC(=O)/C=C/c4cccc(-c5ccccc5)c4)CC3)c2c1`, the values for the growth inhibition in assay [1] and in assay [4] were 83% (active) and 98% (active), respectively. The figures for the inhibition in assay [2] and in assay [3] were 12% and -5%, respectively. For the same molecule, the outcome in assay [5], in assay [6], in assay [7] and in assay [8] was inactive.
On to `CCOC(=O)c1ccc(NC(=O)Nc2cccc(-c3cccc(-c4nc5c(C)cccc5[nH]4)c3)c2)cc1`, for which the figures for the growth inhibition in assay [1] and in assay [4] were 99% (active) and 100% (active), respectively. Also, the inhibition is 37% in assay [2] and 0% in assay [3]. In addition, the result in assay [5], in assay [6], in assay [7] and in assay [8] was inactive.
`Cc1ccc(Cn2ncc(NC3CCNCC3)c(Cl)c2=O)cc1NC(=O)Nc1ccc(-c2ccccc2)cc1`: the results for the growth inhibition in assay [1] and in assay [4] were 61% (active) and 99% (active), respectively. In addition, the values for the inhibition in assay [2] and in assay [3] were 18% and -2%, respectively. Also, the result in assay [5], in assay [6], in assay [7] and in assay [8] was inactive.
Consider `O=C(Cc1ccccc1)NC1(c2ccccc2)CCN(CCc2c[nH]c3ccc(F)cc23)CC1`, for which the growth inhibition was 62% (active) in assay [1] and 87% (active) in assay [4]. Moreover, the inhibition was 29% in assay [2] and 2% in assay [3]. The result in assay [5], in assay [6], in assay [7] and in assay [8] was inactive.
With `O=C(Cn1c(CCc2cccc(F)c2F)nc(=O)c2cccnc21)N(Cc1ccc(-c2ccc(C(F)(F)F)cc2)cc1)C1CCN(C2CCOCC2)CC1`, the growth inhibition in assay [1] was 67% (active); in assay [4] it was 94% (active). In addition, the figures for the inhibition in assay [2] and in assay [3] were 100% (active) and 1%, respectively. In addition, the outcome in assay [5], in assay [6], in assay [7] and in assay [8] was inactive.
Turning to `CO/C(=C\C=C\c1cc2cc(Cl)ccc2[nH]1)C(=O)NCCCN1CCN(c2cc(Cl)ccc2OC)CC1`, the values for the growth inhibition in assay [1] and in assay [4] were 21% and 97% (active), respectively. The inhibition in assay [2] is 41%; in assay [3], -2%. Besides, the outcome in assay [5], in assay [6], in assay [7] and in assay [8] was inactive.
Consider `O=C(c1cccc(-c2ccc(-c3nc4ccc(C(F)(F)F)cc4[nH]3)cc2)c1)N1CCCCC1CN1CCC(O)C1` (configuration not stated), for which the figures for the growth inhibition in assay [1] and in assay [4] were 101% (active) and 92% (active), respectively. Also, the figures for the inhibition in assay [2] and in assay [3] were 19% and 4%, respectively. Also, the outcome in assay [5], in assay [6], in assay [7] and in assay [8] was inactive.
Consider `COc1ccccc1N1CCN(c2cccc3c2nc(-c2cncc(C#N)c2)n3CCNCc2ccccc2)CC1`, for which the growth inhibition was 81% (active) in assay [1] and 101% (active) in assay [4]. Moreover, the values for the inhibition in assay [2] and in assay [3] were -8% and 3%, respectively. Besides, the outcome in assay [5], in assay [6], in assay [7] and in assay [8] was inactive.
As to `CC1CCCCN1CCCNc1ncc2c(-c3ccc(NC(=O)Nc4cc(C(F)(F)F)ccc4F)c(F)c3)nn(C)c2n1` (configuration not stated), the growth inhibition was 97% (active) in assay [1] and 101% (active) in assay [4]. The inhibition in assay [2] is 27%; in assay [3], 2%. Further, the result in assay [5], in assay [6], in assay [7] and in assay [8] was inactive.
As to `Cc1cc(OCCCN2CCC(NS(=O)(=O)c3ccc(Cl)c(Cl)c3)C2)c2ccccc2n1` (configuration not stated), the values for the growth inhibition in assay [1] and in assay [4] were 37% and 87% (active), respectively. In addition, the values for the inhibition in assay [2] and in assay [3] were 28% and 1%, respectively. For the same molecule, the result in assay [5], in assay [6], in assay [7] and in assay [8] was inactive.
`COc1cc(NC(=O)N2CCOC(CCN3CCC(c4ccccc4)CC3)(c3ccc(Cl)c(Cl)c3)C2)cc(OC)c1` (configuration not stated): the growth inhibition in assay [1] is 73% (active); in assay [4], 93% (active). Also, the inhibition in assay [2] was 12%; in assay [3], 0%. In addition, the outcome in assay [5], in assay [6], in assay [7] and in assay [8] was inactive.
On to `CN(C)CCNCc1cccc(-c2cccc(-c3nc4ccccc4[nH]3)c2)c1`, for which the growth inhibition was 63% (active) in assay [1] and 101% (active) in assay [4]. The inhibition in assay [2] is 7%; in assay [3] it was -3%. The result in assay [5], in assay [6], in assay [7] and in assay [8] was inactive.
`O=C(NCCCCCN1CCC(c2ccc(O)cc2)CC1)c1ccc(-c2ccccc2)cc1`: the growth inhibition in assay [1] is -7%; in assay [4], 92% (active). The inhibition in assay [2] was 28%; in assay [3] it was -1%. Moreover, the outcome in assay [5], in assay [6], in assay [7] and in assay [8] was inactive.
Regarding `COc1ccc(C2CCN(CCN3CCC(NC(=O)c4cccc(-c5ccncc5)c4)CC3)CC2)c(OC)c1`, the growth inhibition in assay [1] is 24%; in assay [4] it was 94% (active). Also, the inhibition was 7% in assay [2] and -6% in assay [3]. The result in assay [5], in assay [6], in assay [7] and in assay [8] was inactive.
Take `COc1cc(C)nc2ccc(NC(=O)c3ccc(C(=O)Nc4ccc5nc(C)cc(OC)c5c4)cc3)cc12`: the results for the growth inhibition in assay [1] and in assay [4] were 72% (active) and 96% (active), respectively. Moreover, the inhibition in assay [2] is 27%; in assay [3] it was -5%. Moreover, the result in assay [5], in assay [6], in assay [7] and in assay [8] was inactive.
